Entries with a potency or affinity are not part of this list. Values without a mark were called inactive. The rule behind the calls is not given here.
Conditions: Ebola virus entry assay, green fluorescence channel
Note: 0% is about no effect.

SMILES | efficacy
O=C(Nc1ccccc1)OCC(CN1CCCCC1)OC(=O)Nc1ccccc1 (stereo not drawn) | 31.7%
CCCCOc1cc(C(=O)NCCN(CC)CC)c2ccccc2n1 | 119%
CC(N)C(=O)OC(C)(C)Cc1ccc(Cl)cc1 (stereo not drawn) | 77%
CCN(CC)CCOc1ccccc1C(=O)CCc1ccccc1 | 42.3%
CN1CCC(N(Cc2cccs2)c2ccccc2)CC1 | 53.5%
O=C1NC2CCCCN2C12CCN(CCCN1c3ccccc3CCc3ccc(Cl)cc31)CC2 (stereo not drawn) | -203%
CCCCC1C(=O)N(c2ccccc2)N(c2ccc(O)cc2)C1=O (stereo not drawn) | 73.1%
CCCCOc1ccc(C(=O)CCN2CCCCC2)cc1 | 94.7%
CN(C)CCCN1c2ccccc2Sc2ccc(C(F)(F)F)cc21 | -67.9%
C[C@]12CCC(=O)C=C1C=C[C@@H]1[C@@H]2CC[C@@]2(C)[C@H]1CC[C@@]21CCC(=O)O1 | 123%
O=C(O)c1cn(-c2ccc(F)cc2)c2cc(N3CCNCC3)c(F)cc2c1=O | 23.7%
c1cc(CN2CCCCC2)cc(OCCCNc2nc3ccccc3s2)c1 | 69.1%
Cc1cccc(N(C)C(=S)Oc2ccc3c(c2)C2CCC3C2)c1 (stereo not drawn) | 40.9%
CNCCC(Oc1ccccc1OC)c1ccccc1 (stereo not drawn) | 84.9%
CN1CCCN(C(c2ccccc2)c2ccc(Cl)cc2)CC1 (stereo not drawn) | 53.7%
CCCCOc1ccc(OCCCN2CCOCC2)cc1 | 94.1%
OCc1cc(C(O)CNCCCCCCOCCCCc2ccccc2)ccc1O (stereo not drawn) | 98.5%
CC(Oc1c(Cl)cccc1Cl)C1=NCCN1 (stereo not drawn) | 76.8%
CN(C)CCOC1=Cc2ccccc2Sc2ccc(Cl)cc21 | 46.9%

SMILES | efficacy
CC(C)(C)C(=O)OCOC(=O)C1N2C(=O)CC2S(=O)(=O)C1(C)C (stereo not drawn) | 65.1%
CN1CCN(CCC(=O)N2c3ccccc3Sc3ccc(C(F)(F)F)cc32)CC1 | 68.9%
CCN(CC)CCCC(C)Nc1c2ccc(Cl)cc2nc2ccc(OC)cc12 (stereo not drawn) | 40.6%
Cc1ccc(N(CC2=NCCN2)c2cccc(O)c2)cc1 | 66%
CCC(CN)=C(c1ccccc1)c1ccccc1 | 124%
COc1ccc2c(c1)c(CC(=O)O)c(C)n2C(=O)c1ccc(Cl)cc1 | 67.4%
CC1=C(C)C(=O)C(C(CCCCCC(=O)O)c2ccccc2)=C(C)C1=O (stereo not drawn) | 61.1%
Fc1ccc(C(c2ccc(F)cc2)N2CCN(C/C=C/c3ccccc3)CC2)cc1 | 37.6%
CCc1cccc(N(C)C(N)=Nc2cccc3ccccc23)c1 | 108%
c1ccc2c(c1)CCc1ccccc1N2 | -29.2%
COc1ccc(-n2nc(CCC(=O)N(C)O)cc2-c2ccc(Cl)cc2)cc1 | 77.8%
CCc1ccc(C(=O)C(C)CN2CCCCC2)cc1 (stereo not drawn) | 36.6%
CN1CCCN=C1COC(=O)C(O)(c1ccccc1)C1CCCCC1 (stereo not drawn) | 75.7%
O=c1[nH]c2ccccc2n1CCCN1CCN(C(c2ccccc2)c2ccccc2)CC1 | -120%
OC(CCN1CCCCC1)(c1ccccc1)c1ccccc1 | 36.7%
NC(=O)C1(N2CCCCC2)CCN(CCCN2c3ccccc3CCc3ccc(Cl)cc32)CC1 | -222%
CC(CC1c2ccccc2CCc2ccccc21)CN(C)C (stereo not drawn) | 28.4%
Oc1ccc(CCNCCCCCCNCCc2ccccc2)cc1O | 30.5%
CN(C)CCOC(c1ccccc1)c1ccc(Br)cc1 (stereo not drawn) | 63.8%

Reference: PubChem BioAssay (NCATS)
